# According to PubChem BioAssay (NCATS):
# Results filed as inconclusive are left out. Calls of active or inactive are those of the source. Calls come from the whole dose curve; as a rule, active = well fitted cell-killing curve with a large enough effect; inconclusive = small, poorly fitted or top-dose-only effect, or effect the other way; inactive = flat fitted curve, though single readings scatter.
# Test: S16 Schwann cell viability assay (CellTiter-Glo assay) (AID 624031); note: nearly all actives have a fitted effect of over 70% in size;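 for activity change, negative = cytotoxicity: cellular ATP luminescence as a viability measure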
# Details: S16 rat Schwann cells viability, 24 h; series mostly up to 57.5 µM; activity change, negative = cytotoxicity: at the top concentration
# Source text: Charcot-Marie-Tooth-Association [CMTA]
# National Center for Advancing Translational Sciences [NCATS]
# Charcot-Marie-Tooth (CMT) disease was first characterized by Jean-Martin Charcot and Pierre Marie in France and, independently, by Howard Henry Tooth in England in 1886. CMT is one of the most common inherited neurological diseases, affecting approximately 1 in 2,500 Americans. […] The most prevalent type of CMT is known as CMT1A and caused by a duplication of the PMP22 gene which leads to over-expression of this protein. PMP22 is a glycosylated intrinsic membrane protein accounting for 2-5% of the myelin protein content, and its over-expression results in demyelination and subsequently axonal loss.
# A pair of cellular transcription-based assays was developed in the S16 rat Schwann cell lines (Hai, M., et al., 2002) stably transfected with orthogonal reporters - firefly luciferase (Fluc) and beta-lactamase (beta-Lac) - whose expression is driven by an intronic regulatory element of the PMP22 gene (Jones, E.A., et al., 2011) to recapitulate endogenous expression of PMP22. A comprehensive library of approved drugs, the NCGC Pharmaceutical Collection (Huang, R., et al., 2011), was screened in the cross-validating platform of the orthogonal reporter assays to identify drug modulators inhibitory towards PMP22 expression.
# A set of counter-screens was devised to address non-specific activity of the library. An ATP-dependent CellTiter-Glo assay (developed by Promega Corp) was utilized to control cell viability. In addition, biochemical Fluc enzyme assay was performed to assess direct inhibition of the Fluc enzymatic activity.
# Hai, M., Muja, N., DeVries, G.H., Quarles, R.H. and Patel, P.I. Comparative analysis of Schwann cell lines as model systems for myelin gene transcription studies. J Neurosci Res, 2002. 69(4): pp 497-508
# Huang, R., Southall, N., Wang, Y., Yasgar A., Shinn P., Jadhav, A. , Nguyen, D.-T. and Austin, C.P., The NCGC pharmaceutical collection: a comprehensive resource of clinically approved drugs enabling repurposing and chemical genomics. Sci Transl Med, 2011. 3(80): p. 80ps16.
# Native S16 cells were seeded in white solid-bottom 1536 well plates at between 500-750 cells/6uL in DMEM medium containing 10% FBS, w/o phenol red. After overnight incubation at 37 degree Celsius/5% C02, 23 nL of compounds or DMSO were delivered to each well using a pin tool, followed by 24h-incubation at 37 degree Celsius/5% C02. Then one volume of CellTiter-Glo assay reagent (Promega) was added to each well for cell viability measured by a ViewLux plate reader (PerkinElmer). The % activity was determined by normalizing to the average readings from wells containing no cells relative to DMSO-treated cells (0% Activity). The concentration-effect curves were then classified based on curve quality (r2), response magnitude and degree of measured activity.
# Potency is the fitted concentration of half-maximal effect.
SMILES,"activity change, negative = cytotoxicity",Potency
CCC1(c2ccccc2)C(=O)NCNC1=O,5.3% (inactive),–
NC(=O)OCC(COC(N)=O)c1ccccc1,5.06% (inactive),–
CN(C)C(=N)N=C(N)N,-2.01% [at 25.7 µM] (inactive),–
CCOC(=O)Nc1ccc(NCc2ccc(F)cc2)nc1N,-25.2% (inactive),–
CS(=O)(=O)CCNCc1ccc(-c2ccc3ncnc(Nc4ccc(OCc5cccc(F)c5)c(Cl)c4)c3c2)o1,3.65% (inactive),–
Cc1cn([C@H]2C[C@H](N=[N+]=[N-])[C@@H](CO)O2)c(=O)[nH]c1=O,1.97% (inactive),–
Cn1c(=O)c2[nH]cnc2n(C)c1=O,8.65% (inactive),–
CCOC(=O)C(C)(C)Oc1ccc(Cl)cc1,-4.7% (inactive),–
COc1nc(C)nc(Cl)c1NC1=NCCN1,-22.8% [at 25.7 µM] (inactive),–
COc1ccc2[nH]cc(CCNC(C)=O)c2c1,2.77% (inactive),–
CN(C)CCOC(c1ccccc1)c1ccccc1,8.17% (inactive),–
CC(C)NCC(O)c1ccc(O)c(O)c1 (stereo not given),-0.965% (inactive),–
Nc1nc2c(ncn2COC(CO)CO)c(=O)[nH]1,6.51% [at 25.7 µM] (inactive),–
Clc1ccccc1C(c1ccccc1)(c1ccccc1)n1ccnc1,5.59% [at 25.7 µM] (inactive),–
Cc1cnc(C(=O)NCCc2ccc(S(=O)(=O)NC(=O)NC3CCCCC3)cc2)cn1,4.84% (inactive),–
NS(=O)(=O)c1cc2c(cc1Cl)NCNS2(=O)=O,-5.46% (inactive),–
Nc1nnc(-c2cccc(Cl)c2Cl)c(N)n1,-13.5% (inactive),–
CC(C)(Oc1ccc(C2CC2(Cl)Cl)cc1)C(=O)O (stereo not given),6.93% (inactive),–
NC(=O)NO,3.65% (inactive),–
CCOC(=O)c1ncn2c1CN(C)C(=O)c1cc(F)ccc1-2,8.74% (inactive),–

SMILES,"activity change, negative = cytotoxicity",Potency
CC12CC3CC(C)(C1)CC(N)(C3)C2,-1.95% (inactive),–
O=c1[nH]cc(F)c(=O)[nH]1,-5.05% (inactive),–
CCCCc1oc2ccccc2c1C(=O)c1cc(I)c(OCCN(CC)CC)c(I)c1,–,32.2 µM (active)
CN(C)CCCN1c2ccccc2CCc2ccc(Cl)cc21,–,20.3 µM (active)
Nc1c2c(nc3ccccc13)CCCC2,16.4% (inactive),–
CN(CCOc1ccc(NS(C)(=O)=O)cc1)CCc1ccc(NS(C)(=O)=O)cc1,2.93% (inactive),–
Cc1cc(C(C)(C)C)c(O)c(C)c1CC1=NCCN1,-14% (inactive),–
CC(=O)OCC(CCn1cnc2cnc(N)nc21)COC(C)=O,16% (inactive),–
CS(=O)(=O)Nc1ccc([N+](=O)[O-])cc1Oc1ccccc1,-2.14% [at 25.7 µM] (inactive),–
Clc1ccc2nsnc2c1NC1=NCCN1,-5.33% (inactive),–
C[C@](N)(Cc1ccc(O)c(O)c1)C(=O)O,10.3% (inactive),–
Cn1c(=O)c2c(ncn2C)n(C)c1=O,2.87% (inactive),–
O=C(CCCN1CCC(O)(c2ccc(Cl)cc2)CC1)c1ccc(F)cc1,-14.9% (inactive),–
Clc1ccc(C(c2ccccc2Cl)C(Cl)Cl)cc1 (stereo not given),-1.17% (inactive),–
CC(C)NCC(O)COc1ccc(CCOCC2CC2)cc1 (stereo not given),-14.5% (inactive),–
Cc1cn([C@H]2C=C[C@@H](CO)O2)c(=O)[nH]c1=O,3.75% (inactive),–
O=c1c(-c2ccc(O)cc2)coc2cc(O)cc(O)c12,4.54% (inactive),–
NCCCCCC(=O)O,17% [at 25.7 µM] (inactive),–
CC(COc1ccccc1)N(CCCl)Cc1ccccc1 (stereo not given),-6.83% (inactive),–
CC(C)C(=O)Nc1ccc([N+](=O)[O-])c(C(F)(F)F)c1,0% (inactive),–
